# Measurements as given in PubChem BioAssay.
# Calls of active or inactive are those of the source.
# What was measured:
# [1] = tested on: Plasmodium falciparum Sir2 (PF13_0152, Sir2A); assay: Plasmodium falciparum Sir2A binding compounds – biochemical, small-molecule microarray, 635 nm fluorescence, primary screen (AID 1098); conditions: fluorescence 635 nm, higher = more signal;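 also: score merges spot fluorescence intensity with its signal-to-noise ratio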
# [2] = probe aDKK1 binding to arrayed compounds – biochemical, biotinylated probe, 635/667 nm fluorescence, primary screen (AID 1099); conditions: small-molecule microarray, higher = more signal;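 also: score merges 667nm spot fluorescence with signal to noise across triplicate slides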
# [3] = probe aCHRDL2 binding to arrayed compounds – biochemical, biotinylated probe, 635/667 nm fluorescence, primary screen (AID 1100); conditions: small-molecule microarray, higher = more signal
# [4] = change in splice reporter luminescence, either direction, cell-based, HEK293, spliceosome inhibition project, primary screen (AID 1101); conditions: HEK293 splicing luciferase reporter, 24 h, higher = more signal, called active from +8 up or from −8 down;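 also: HEK293 cells carrying a splicing-competent luciferase reporter gene; test concentration not given here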
# [5] = biological target: Fibroblast growth factor 10 (Homo sapiens) (UniProt O15520); assay: compounds binding fibroblast growth factor 10 – biochemical, small-molecule microarray, 635 nm fluorescence, primary screen (AID 1102); conditions: FGF10 binding, fluorescence 635 nm, higher = more signal
# [6] = tested on: glycogen synthase kinase-3 (GSK3A per assay name; protocol says GSK3B); assay: compounds binding glycogen synthase kinase-3 – biochemical, small-molecule microarray, 635 nm fluorescence, GSK3A, primary screen (AID 1103); conditions: fluorescence 635 nm, higher = more signal; also: the record names both GSK3A and GSK3B
# [7] = biological target: Epidermal growth factor receptor (Homo sapiens) (UniProt P00533); assay: compounds binding epidermal growth factor receptor – biochemical, small-molecule microarray, 635 nm fluorescence, primary screen (AID 1104); conditions: EGFR binding, higher = more signal;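 also: score merges 667 nm emission intensity with spot signal to noise over triplicate slides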
# [8] = biological target: Follistatin-related protein 3 (Homo sapiens) (UniProt O95633); assay: compounds binding follistatin-related protein 3 – biochemical, small-molecule microarray, 635 nm fluorescence, primary screen (AID 1105); conditions: FSTL3 binding, higher = more signal;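 also: score merges emission near 667 nm and signal to noise per printed spot across three slides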
# [9] = biological target: Dickkopf-related protein 1 (Homo sapiens) (UniProt O94907); assay: small molecules binding DKK1 protein – biochemical, small-molecule microarray, 635 nm fluorescence scan, primary screen (AID 1106); conditions: higher = more signal;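 also: score merges emission near 667 nm with signal to noise over three replicate slides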
# [10] = tested on: Inhibin beta A chain (activin A); assay: small molecules binding activin A – biochemical, small-molecule microarray, 635 nm fluorescence scan, primary screen (AID 1107); conditions: INHBA, higher = more signal;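 also: mouse activin A protein probed at 4.33 µg/mL on printed slides; score merges bound-protein fluorescence near 667 nm with spot signal-to-noise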
# [11] = tested on: Human papillomavirus type 1a protein E7 (residues 44-93); assay: small molecules binding HPV E7 44-93 – biochemical, small-molecule microarray, residues 44-93, 635 nm fluorescence, primary screen (AID 1108); conditions: fluorescence 635 nm, higher = more signal;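 also: E7 fragment applied at 1 µg/mL in TBST for 1 h at 4 C; score combines spot fluorescence with its signal to noise ratio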
# [12] = hepatitis C replication reporter changes, two-sided – Huh7 cells, luciferase reporter, HCV replication inhibitor project, primary screen (AID 1109); conditions: Huh7 HCV replicon luciferase reporter, 48 h; higher = more signal;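 also: huh7 hepatoma cells harbouring a luciferase neomycin HCV replicon reporter; luciferase luminescence as measure of HCV replicon replication; test concentration not given here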
# [13] = biological target: Left-right determination factor 2 (Homo sapiens) (UniProt O00292); assay: small molecules binding LEFTY2 protein – biochemical, small-molecule microarray, 635 nm fluorescence scan, primary screen (AID 1110); conditions: higher = more signal
# [14] = biological target: Calmodulin-1 (Homo sapiens) (UniProt P0DP23); assay: small molecules binding calmodulin-1 with EGTA – biochemical, small-molecule microarray, Cy5-labelled CALM1, profiling panel (AID 1111); conditions: Cy5-CALM1 binding fluorescence, higher = more signal;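 also: labelled calmodulin applied in Tris saline Tween buffer holding calcium plus EGTA and DTT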
# [15] = biological target: Calmodulin-1 (Homo sapiens) (UniProt P0DP23); assay: small molecules binding Ca-loaded calmodulin-1 – biochemical, small-molecule microarray, Cy5-labelled CALM1, plus calcium, artefact control for SMM control-protein annotation, profiling panel (AID 1112); conditions: Cy5-CALM1 binding fluorescence, higher = more signal;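 also: score merges spot fluorescence with signal to noise from triplicate slides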
# [16] = probe aWnt5a binding to arrayed compounds – biochemical, biotinylated probe, 635/667 nm fluorescence, primary screen (AID 1113); conditions: small-molecule microarray, higher = more signal;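 also: score merges 667 nm fluorescence intensity with signal-to-noise per printed feature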
# [17] = probe aShh binding to arrayed compounds – biochemical, biotinylated probe, 635/667 nm fluorescence, primary screen (AID 1114); conditions: small-molecule microarray, higher = more signal;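 also: probe is biotin-labelled aShh protein from a stem cell growth factor screen; measures binding of labelled protein to compounds printed on the slide; score merges feature fluorescence at 667 nm with signal-to-noise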
# [18] = probe aNog binding to arrayed compounds – biochemical, biotinylated probe, 635/667 nm fluorescence, primary screen (AID 1115); conditions: small-molecule microarray, higher = more signal;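 also: probe is biotinylated aNog protein used at 0.15 µg/mL for 1 h at 4 C; z-score combines 667 nm fluorescence of each spot with its signal to noise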
# [19] = biological target: Torsin-1A-interacting protein 1 (Homo sapiens) (UniProt Q5JTV8); assay: compound microarray binding of lysate hLAP1 – cell lysate, small-molecule microarray, COS7 lysate, 635/667 nm fluorescence, primary screen (AID 1116); conditions: 635 nm fluorescence, higher = more signal
# [20] = biological target: Alpha-bungarotoxin (Bungarus multicinctus) (UniProt P60615); assay: compounds binding labelled alpha-BTX control protein – biochemical, small-molecule microarray, Alexa647 label, 635/667 nm fluorescence, artefact control for SMM control protein annotation, profiling panel (AID 1117); conditions: alpha-BTX-A647 binding fluorescence, higher = more signal
# Alpha-bungarotoxin (Bungarus multicinctus), sequence (P60615 whole entry, looked up): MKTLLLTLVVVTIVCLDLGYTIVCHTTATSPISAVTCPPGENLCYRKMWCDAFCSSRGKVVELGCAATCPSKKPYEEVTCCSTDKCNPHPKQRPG
# Torsin-1A-interacting protein 1 (Homo sapiens), sequence (Q5JTV8 whole entry, looked up): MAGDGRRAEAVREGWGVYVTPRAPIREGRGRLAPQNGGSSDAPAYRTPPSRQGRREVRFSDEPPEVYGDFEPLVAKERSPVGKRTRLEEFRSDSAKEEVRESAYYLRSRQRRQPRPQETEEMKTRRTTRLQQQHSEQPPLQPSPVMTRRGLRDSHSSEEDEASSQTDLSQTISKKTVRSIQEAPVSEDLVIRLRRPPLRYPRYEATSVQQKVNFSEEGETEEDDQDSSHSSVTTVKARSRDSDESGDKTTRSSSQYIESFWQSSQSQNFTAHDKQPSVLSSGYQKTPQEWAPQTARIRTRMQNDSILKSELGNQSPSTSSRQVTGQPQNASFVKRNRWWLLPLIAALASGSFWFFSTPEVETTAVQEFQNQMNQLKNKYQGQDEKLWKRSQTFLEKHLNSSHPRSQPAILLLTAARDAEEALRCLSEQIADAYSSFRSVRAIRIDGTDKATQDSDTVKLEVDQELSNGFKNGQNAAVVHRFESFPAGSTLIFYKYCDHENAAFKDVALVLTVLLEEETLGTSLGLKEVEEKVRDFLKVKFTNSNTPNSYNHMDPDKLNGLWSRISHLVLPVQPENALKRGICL
# Dickkopf-related protein 1 (Homo sapiens), sequence (O94907 whole entry, looked up): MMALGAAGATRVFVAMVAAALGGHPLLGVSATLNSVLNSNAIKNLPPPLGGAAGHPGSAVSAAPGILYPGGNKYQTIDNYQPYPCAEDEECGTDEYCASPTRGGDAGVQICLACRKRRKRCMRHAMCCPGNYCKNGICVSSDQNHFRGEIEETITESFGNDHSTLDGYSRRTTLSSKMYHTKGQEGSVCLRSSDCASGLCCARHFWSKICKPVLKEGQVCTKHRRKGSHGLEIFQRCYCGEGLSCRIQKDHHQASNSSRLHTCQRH
# Epidermal growth factor receptor (Homo sapiens), sequence (P00533 whole entry, looked up): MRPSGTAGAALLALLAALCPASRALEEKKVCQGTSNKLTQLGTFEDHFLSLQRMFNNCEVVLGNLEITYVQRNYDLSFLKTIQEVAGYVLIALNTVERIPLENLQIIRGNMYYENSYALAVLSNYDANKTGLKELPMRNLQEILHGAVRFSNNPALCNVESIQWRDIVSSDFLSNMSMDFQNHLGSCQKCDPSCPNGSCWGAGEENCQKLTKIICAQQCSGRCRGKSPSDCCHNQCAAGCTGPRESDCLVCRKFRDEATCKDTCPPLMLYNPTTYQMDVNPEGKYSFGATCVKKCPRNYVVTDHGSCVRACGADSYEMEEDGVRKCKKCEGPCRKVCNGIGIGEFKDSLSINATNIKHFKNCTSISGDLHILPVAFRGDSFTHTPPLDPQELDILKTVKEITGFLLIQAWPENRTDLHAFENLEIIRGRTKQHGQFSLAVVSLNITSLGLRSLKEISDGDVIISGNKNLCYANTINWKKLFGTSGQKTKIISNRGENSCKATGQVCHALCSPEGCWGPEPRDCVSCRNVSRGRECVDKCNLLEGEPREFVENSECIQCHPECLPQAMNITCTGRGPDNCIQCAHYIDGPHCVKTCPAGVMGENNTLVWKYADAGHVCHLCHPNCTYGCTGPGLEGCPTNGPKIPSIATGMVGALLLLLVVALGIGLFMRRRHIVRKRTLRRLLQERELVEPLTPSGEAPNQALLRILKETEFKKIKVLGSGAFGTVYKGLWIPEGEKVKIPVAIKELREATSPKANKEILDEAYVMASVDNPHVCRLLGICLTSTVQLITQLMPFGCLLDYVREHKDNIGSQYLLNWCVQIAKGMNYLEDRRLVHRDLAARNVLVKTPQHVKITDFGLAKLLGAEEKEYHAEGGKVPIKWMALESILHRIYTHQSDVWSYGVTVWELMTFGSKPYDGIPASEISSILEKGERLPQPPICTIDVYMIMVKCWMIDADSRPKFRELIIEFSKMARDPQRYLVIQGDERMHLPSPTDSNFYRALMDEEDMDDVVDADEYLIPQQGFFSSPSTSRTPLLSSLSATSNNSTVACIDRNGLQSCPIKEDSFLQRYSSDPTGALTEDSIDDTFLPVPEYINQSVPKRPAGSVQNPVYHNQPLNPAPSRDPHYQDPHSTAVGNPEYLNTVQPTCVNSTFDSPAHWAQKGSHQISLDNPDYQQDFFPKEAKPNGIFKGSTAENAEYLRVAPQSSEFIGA
# Fibroblast growth factor 10 (Homo sapiens), sequence (O15520 whole entry, looked up): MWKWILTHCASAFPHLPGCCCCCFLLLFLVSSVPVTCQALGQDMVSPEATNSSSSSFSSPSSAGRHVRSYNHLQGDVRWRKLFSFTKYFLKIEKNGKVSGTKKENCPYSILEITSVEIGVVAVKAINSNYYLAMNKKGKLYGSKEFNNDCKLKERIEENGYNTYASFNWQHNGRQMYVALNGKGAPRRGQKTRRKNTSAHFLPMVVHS
# Follistatin-related protein 3 (Homo sapiens), sequence (O95633 whole entry, looked up): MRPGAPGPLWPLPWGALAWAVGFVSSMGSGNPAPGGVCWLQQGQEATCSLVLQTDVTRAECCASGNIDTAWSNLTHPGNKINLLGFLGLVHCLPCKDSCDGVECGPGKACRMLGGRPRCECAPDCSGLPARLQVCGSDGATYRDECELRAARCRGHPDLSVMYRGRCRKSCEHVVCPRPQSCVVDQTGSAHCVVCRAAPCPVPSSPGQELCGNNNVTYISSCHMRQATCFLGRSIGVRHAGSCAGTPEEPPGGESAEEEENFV
# Left-right determination factor 2 (Homo sapiens), sequence (O00292 whole entry, looked up): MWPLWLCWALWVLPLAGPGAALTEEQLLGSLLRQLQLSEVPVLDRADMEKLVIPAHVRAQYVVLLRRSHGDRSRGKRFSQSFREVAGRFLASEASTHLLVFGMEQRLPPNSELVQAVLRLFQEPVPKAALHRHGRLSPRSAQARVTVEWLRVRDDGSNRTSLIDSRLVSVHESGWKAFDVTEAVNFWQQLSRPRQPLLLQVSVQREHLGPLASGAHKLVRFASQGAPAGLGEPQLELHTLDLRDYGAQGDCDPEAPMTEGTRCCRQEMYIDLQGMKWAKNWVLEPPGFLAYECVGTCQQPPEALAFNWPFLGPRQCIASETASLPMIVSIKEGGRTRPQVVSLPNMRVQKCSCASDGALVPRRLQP
Structure (SMILES),composite z-score [1],composite z-score [2],composite z-score [3],z-score [4],composite z-score [5],composite z-score [6],composite z-score [7],composite z-score [8],composite z-score [9],composite z-score [10],composite z-score [11],z-score [12],composite z-score [13],composite z-score [14],composite z-score [15],composite z-score [16],composite z-score [17],composite z-score [18],composite z-score [19],composite z-score [20]
C[C@H](ON=C1[C@H]2CCn3c(=O)n(-c4ccccc4)c(=O)n3[C@H]2[C@H](O)[C@@H]2O[C@H]12)c1cn([C@H](CO)Cc2ccccc2)nn1,-0.0041,-0.15,-0.519,-0.421 (inactive),0.513,0.266,0.377,0.659,0.559,0.437,0.345,-2.91,0.605,1.15,-0.444,-0.0179,-0.195,0.0637,-0.168,0.104
O=C1[C@H]2[C@H]3[C@H](O)[C@H](O)CC(=NOCc4ccccc4)[C@@H]3CC[C@H]2C(=O)N1C[C@@H]1CCCO1,0.0048,-0.168,-0.21,0.274 (inactive),0.179,-0.451,-0.0735,-0.304,-0.028,0.164,-0.236,0.189,0.316,0.583,-0.0696,-0.117,-0.0553,-0.158,-0.126,0.879
C[C@H]1CC[C@H]2C(=O)OC(CO)CN2[C@@H]1c1ccc(Br)cc1 (stereo not given in full),-0.273,-0.28,-0.0574,-0.522 (inactive),0.0323,-0.536,0.242,-0.34,-0.241,0.757,-0.558,-0.125,0.137,-0.201,-0.607,-0.0778,0.0284,-0.178,-0.303,0.867
COC(=O)[C@@H]1CC[C@H](C)[C@@H](c2ccc(C)cc2)N1C(=O)c1ccc(C=NO[C@H](C)c2cn([C@H](CO)Cc3ccccc3)nn2)cc1,0.652,0.178,0.115,-0.178 (inactive),0.694,0.835,0.551,1.05,0.81,0.135,0.671,-2.17,0.776,3.17,-0.139,-0.124,0.191,-0.0318,0.462,0.0997
COc1ccc(O[C@H]2C=C[C@@H](c3ccccc3)O[C@@H]2CON=C(C)C)cc1,1.04,0.267,0.755,1.07 (inactive),-0.665,-1.12,-0.0601,-0.0815,-0.292,1.42,-0.336,-0.75,0.317,0.0047,0.495,0.0761,0.318,0.118,0.314,0.724
CCOC(=O)[C@H](CC(C)C)NC(=O)CCC1CC(OC(=O)NCc2cccc3ccccc23)CC2(CCCC(COC(=O)NCc3ccncc3)O2)O1 (stereo not given in full),0.741,-0.131,-0.377,-0.00923 (inactive),1.2,1.06,0.363,0.887,0.559,-0.177,1.38,-1,0.554,-0.118,-0.376,0.0037,-0.0146,-0.036,0.526,0.267
CCc1cc2c(nc1CC)CCN(CCC(C)=NO[C@H](C)c1cn([C@H](CO)Cc3ccccc3)nn1)C2,0.536,-0.144,-0.0059,-0.0554 (inactive),0.0168,0.0291,0.1,0.11,0.274,1.3,0.21,-2.38,0.437,-0.315,-0.439,-0.0165,1.19,-0.4,0.967,0.568
COC(=O)[C@H](C)NC(=O)CCC1CC(OC(=O)NCc2ccc3c(c2)OCO3)CC2(CCCC(COC(=O)NCC3CCCCC3)O2)O1 (stereo not given in full),0.74,-0.21,-0.647,0.507 (inactive),1.29,0.98,0.621,1.07,0.822,-0.144,1.37,-1.48,0.764,0.369,-0.0553,0.0775,-0.138,0.656,0.173,0.54
COC(=O)[C@H]1[C@@H](O)[C@@]2(O)c3ccccc3O[C@@]2(c2ccccc2)[C@@H]1c1ccccc1,-0.125,-0.12,-0.535,0.217 (inactive),0.0746,-0.0393,0.396,-0.134,0.384,-0.011,-0.673,-0.1,0.401,-0.449,-0.336,-0.156,0.0815,-0.136,0.096,-0.516
CO[C@H]1COC(=O)[C@@H](C)COC(=O)[C@H](COCc2ccccc2)NC(=O)CC=C[C@H]1C,0.641,-0.492,-0.828,0.104 (inactive),0.121,-0.523,0.039,0.678,0.705,2.01,-1.39,-0.292,1.23,-3.3,-3.53,-0.247,0.0062,0.0139,-0.526,-0.445
CC(CCN1CCc2nc(-c3ccccc3)c(-c3ccccc3)cc2C1)=NOC[C@@H](O)[C@H]1O[C@@H]2OC(C)(C)O[C@@H]2[C@H]1O,0.525,-0.414,-0.395,0.662 (inactive),0.743,0.587,0.28,0.583,0.341,0.376,1.12,-2.73,0.642,0.12,-0.233,-0.139,-0.0709,-0.353,0.825,0.673
